# Test results taken from PubChem BioAssay (NCI).
# This is part of a sample that, as a whole, favours compounds with a hit. Of some 83,000 tested, about 20% had one in any assay.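 Note: values are percent growth. 100 is the growth of untreated cells, values between 100 and 0 indicate rising inhibition; between -100 and 0 indicates cell death.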 Values without a mark were called inactive. The source made the active and inactive calls. Rule for the calls: active = growth percent below 10; inactive = the rest.
# Tested on: HL-60(TB) leukemia
# Test: NCI-60 one-dose screen, 48 h (100 = growth as untreated, 0 = no growth, -100 = all killed)
# Settings: 10 µM unless noted
row,SMILES,growth
1,COc1ccc(C/C(C)=C(/c2ccc(OCCN3CCCCCC3)cc2)c2ccc(OC(=O)NCc3ccccc3)cc2)cc1,45%
2,Nc1nc(Nc2ccccc2SSc2ccccc2Nc2nc(N)nc(-c3cccc(Cl)c3)n2)nc(-c2cccc(Cl)c2)n1,99.3%
3,FC(F)(F)c1ccc2c(Nc3cccc(C4CC(c5ccccc5)=NN4c4ccc(Cl)cc4)c3)ccnc2c1 (stereo not given),36.5%
4,Nc1c(C(=O)c2ccc(Cl)cc2)sc(Nc2ccccc2)c1-c1nc2ccccc2s1,69.6%
5,O=C(/C=C/c1cccc(Cl)c1Cl)Nc1ncc(Cc2ccccc2Cl)s1,-3.06% (active)
6,COc1ccc(-c2nc(-c3nc4cc(C)c(C)cc4[nH]3)cc3c2[nH]c2ccccc23)cc1,-31.9% (active)
7,O=C(/C=C/c1sc(Cl)nc1Cl)c1ccc(Br)cc1,71.4%
8,CCN1CCN(CC(=O)N2c3cccc4cccc(c34)N(C(=O)CN3CCN(CC)CC3)C2c2cn(-c3ccccc3)nc2-c2cccc([N+](=O)[O-])c2)CC1,-63.9% (active)
9,N#CC1=C(N)Oc2c(c(N)nn2-c2ccccc2)C1c1ccc(Cl)cc1Cl (stereo not given),96.5%
10,S=c1ssnc1-c1cc2ccccc2o1,78%
11,CCN(CC)c1ccc(N2C(=O)/C(=C/c3cccs3)SC2=S)cc1,92.6%
12,COc1ccc(CCN2CCCn3c2nc2ccccc2c3=O)cc1,-5.2% (active)
13,CCOC(=O)/C=C1\S/C(=N\Nc2cc(=O)[nH]c3ccc(OC)cc23)N(c2ccccc2)C1=O,96.1%
14,CCOc1cc(/C=C/C(=O)C(C(=O)/C=C/c2ccc(OC(=O)CNc3nnc(C)s3)c(OCC)c2)C(=O)CNc2nnc(C)s2)ccc1OC(=O)CNc1nnc(C)s1,-46.4% (active)
15,NCCCOc1cc(Cl)ccc1NC(=O)c1cc2ccccc2cc1OCCCN,-73% (active)
